Experiments:
Assay in all cases: PBM; 200 nM protein, PBS
Conditions in all cases: dsDNA, one strand shown
CRX [1] = target: CRX (Homo sapiens, UniProt O43186 26-111)
CRX [2] = target: CRX (Homo sapiens, UniProt O43186 26-111, E42D)
PITX2 = PITX2 (Homo sapiens, UniProt Q99697 72-157)
CRX [3] = target: CRX (Homo sapiens, UniProt O43186 26-111, R41L)
VAX1 [4] = target: VAX1 (Homo sapiens, UniProt Q5SQQ9 86-172)
VAX1 [5] = target: VAX1 (Homo sapiens, UniProt Q5SQQ9 86-172, T142I)
VAX1 [6] = target: VAX1 (Homo sapiens, UniProt Q5SQQ9 86-172, K157R)
Chain of VAX1 (Homo sapiens, UniProt Q5SQQ9 86-172, K157R) (Q5SQQ9 86-172 K157R): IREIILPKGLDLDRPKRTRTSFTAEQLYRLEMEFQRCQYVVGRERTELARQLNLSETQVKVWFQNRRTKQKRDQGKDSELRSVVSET

Chain of CRX (Homo sapiens, UniProt O43186 26-111, R41L) (O43186 26-111 R41L): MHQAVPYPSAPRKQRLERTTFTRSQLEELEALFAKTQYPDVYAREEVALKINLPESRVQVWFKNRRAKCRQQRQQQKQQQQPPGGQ
Chain of CRX (Homo sapiens, UniProt O43186 26-111) (O43186 26-111): as the sequence (O43186 26-111 R41L) above, with L16R counted along it
Chain of CRX (Homo sapiens, UniProt O43186 26-111, E42D) (O43186 26-111 E42D): as the sequence (O43186 26-111 R41L) above, with L16R, E17D counted along it
Chain of VAX1 (Homo sapiens, UniProt Q5SQQ9 86-172) (Q5SQQ9 86-172): as the sequence (Q5SQQ9 86-172 K157R) above, with R72K counted along it
Chain of VAX1 (Homo sapiens, UniProt Q5SQQ9 86-172, T142I) (Q5SQQ9 86-172 T142I): as the sequence (Q5SQQ9 86-172 K157R) above, with T57I, R72K counted along it

Sequence	binding signal (CRX [1])	binding signal (CRX [2])	binding signal (PITX2)	binding signal (CRX [3])	binding signal (VAX1 [4])	binding signal (VAX1 [5])	binding signal (VAX1 [6])
AGGATTAA	13.6 upbm affinity estimate (log intensity, higher = more binding, comparable within an allelic series)	13.7 upbm affinity estimate (log intensity, higher = more binding, comparable within an allelic series)	13.3 upbm affinity estimate (log intensity, higher = more binding, comparable within an allelic series)	13.5 upbm affinity estimate (log intensity, higher = more binding, comparable within an allelic series)	–	–	–
AACTTTAA	10.5 upbm affinity estimate (log intensity, higher = more binding, comparable within an allelic series)	10.2 upbm affinity estimate (log intensity, higher = more binding, comparable within an allelic series)	–	–	9.82 upbm affinity estimate (log intensity, higher = more binding, comparable within an allelic series)	9.35 upbm affinity estimate (log intensity, higher = more binding, comparable within an allelic series)	9.35 upbm affinity estimate (log intensity, higher = more binding, comparable within an allelic series)
AGATTAAG	13.1 upbm affinity estimate (log intensity, higher = more binding, comparable within an allelic series)	13 upbm affinity estimate (log intensity, higher = more binding, comparable within an allelic series)	12.6 upbm affinity estimate (log intensity, higher = more binding, comparable within an allelic series)	12.6 upbm affinity estimate (log intensity, higher = more binding, comparable within an allelic series)	–	–	–
TAATCCGA	13.6 upbm affinity estimate (log intensity, higher = more binding, comparable within an allelic series)	13.6 upbm affinity estimate (log intensity, higher = more binding, comparable within an allelic series)	13.1 upbm affinity estimate (log intensity, higher = more binding, comparable within an allelic series)	13.5 upbm affinity estimate (log intensity, higher = more binding, comparable within an allelic series)	–	–	–
AGATTAAT	12.9 upbm affinity estimate (log intensity, higher = more binding, comparable within an allelic series)	12.9 upbm affinity estimate (log intensity, higher = more binding, comparable within an allelic series)	12.6 upbm affinity estimate (log intensity, higher = more binding, comparable within an allelic series)	12.5 upbm affinity estimate (log intensity, higher = more binding, comparable within an allelic series)	–	–	–
GGATTATA	13.5 upbm affinity estimate (log intensity, higher = more binding, comparable within an allelic series)	13.6 upbm affinity estimate (log intensity, higher = more binding, comparable within an allelic series)	13.2 upbm affinity estimate (log intensity, higher = more binding, comparable within an allelic series)	13.7 upbm affinity estimate (log intensity, higher = more binding, comparable within an allelic series)	–	–	–
GGGATTAC	13.2 upbm affinity estimate (log intensity, higher = more binding, comparable within an allelic series)	13.2 upbm affinity estimate (log intensity, higher = more binding, comparable within an allelic series)	13.1 upbm affinity estimate (log intensity, higher = more binding, comparable within an allelic series)	13.2 upbm affinity estimate (log intensity, higher = more binding, comparable within an allelic series)	–	–	–
CCTAATCC	13.5 upbm affinity estimate (log intensity, higher = more binding, comparable within an allelic series)	13.6 upbm affinity estimate (log intensity, higher = more binding, comparable within an allelic series)	13.3 upbm affinity estimate (log intensity, higher = more binding, comparable within an allelic series)	13.2 upbm affinity estimate (log intensity, higher = more binding, comparable within an allelic series)	–	–	–
AGGGATTA	13.6 upbm affinity estimate (log intensity, higher = more binding, comparable within an allelic series)	13.7 upbm affinity estimate (log intensity, higher = more binding, comparable within an allelic series)	13.5 upbm affinity estimate (log intensity, higher = more binding, comparable within an allelic series)	13.7 upbm affinity estimate (log intensity, higher = more binding, comparable within an allelic series)	–	–	–
CGTAATCC	13.2 upbm affinity estimate (log intensity, higher = more binding, comparable within an allelic series)	13.2 upbm affinity estimate (log intensity, higher = more binding, comparable within an allelic series)	13 upbm affinity estimate (log intensity, higher = more binding, comparable within an allelic series)	13.2 upbm affinity estimate (log intensity, higher = more binding, comparable within an allelic series)	–	–	–
GAGGATTA	13.5 upbm affinity estimate (log intensity, higher = more binding, comparable within an allelic series)	13.6 upbm affinity estimate (log intensity, higher = more binding, comparable within an allelic series)	13.1 upbm affinity estimate (log intensity, higher = more binding, comparable within an allelic series)	13.4 upbm affinity estimate (log intensity, higher = more binding, comparable within an allelic series)	–	–	–
CGCTGCCG	8.07 upbm affinity estimate (log intensity, higher = more binding, comparable within an allelic series)	8.09 upbm affinity estimate (log intensity, higher = more binding, comparable within an allelic series)	–	8.04 upbm affinity estimate (log intensity, higher = more binding, comparable within an allelic series)	6.84 upbm affinity estimate (log intensity, higher = more binding, comparable within an allelic series)	7.05 upbm affinity estimate (log intensity, higher = more binding, comparable within an allelic series)	6.97 upbm affinity estimate (log intensity, higher = more binding, comparable within an allelic series)
CTTAATCC	13.7 upbm affinity estimate (log intensity, higher = more binding, comparable within an allelic series)	13.8 upbm affinity estimate (log intensity, higher = more binding, comparable within an allelic series)	13.5 upbm affinity estimate (log intensity, higher = more binding, comparable within an allelic series)	13.5 upbm affinity estimate (log intensity, higher = more binding, comparable within an allelic series)	–	–	–
CTGGATTA	13.1 upbm affinity estimate (log intensity, higher = more binding, comparable within an allelic series)	13.1 upbm affinity estimate (log intensity, higher = more binding, comparable within an allelic series)	13 upbm affinity estimate (log intensity, higher = more binding, comparable within an allelic series)	12.9 upbm affinity estimate (log intensity, higher = more binding, comparable within an allelic series)	–	–	–
GATTAAGC	13.1 upbm affinity estimate (log intensity, higher = more binding, comparable within an allelic series)	13.1 upbm affinity estimate (log intensity, higher = more binding, comparable within an allelic series)	12.7 upbm affinity estimate (log intensity, higher = more binding, comparable within an allelic series)	12.6 upbm affinity estimate (log intensity, higher = more binding, comparable within an allelic series)	–	–	–
GAAGATTA	12.8 upbm affinity estimate (log intensity, higher = more binding, comparable within an allelic series)	12.8 upbm affinity estimate (log intensity, higher = more binding, comparable within an allelic series)	12.4 upbm affinity estimate (log intensity, higher = more binding, comparable within an allelic series)	12.5 upbm affinity estimate (log intensity, higher = more binding, comparable within an allelic series)	–	–	–
ATAATCTC	13.1 upbm affinity estimate (log intensity, higher = more binding, comparable within an allelic series)	13.1 upbm affinity estimate (log intensity, higher = more binding, comparable within an allelic series)	12.7 upbm affinity estimate (log intensity, higher = more binding, comparable within an allelic series)	13.1 upbm affinity estimate (log intensity, higher = more binding, comparable within an allelic series)	–	–	–
ACGGATTA	13.5 upbm affinity estimate (log intensity, higher = more binding, comparable within an allelic series)	13.5 upbm affinity estimate (log intensity, higher = more binding, comparable within an allelic series)	13.1 upbm affinity estimate (log intensity, higher = more binding, comparable within an allelic series)	13.5 upbm affinity estimate (log intensity, higher = more binding, comparable within an allelic series)	–	–	–
GATAATCC	13.6 upbm affinity estimate (log intensity, higher = more binding, comparable within an allelic series)	13.8 upbm affinity estimate (log intensity, higher = more binding, comparable within an allelic series)	13.4 upbm affinity estimate (log intensity, higher = more binding, comparable within an allelic series)	13.9 upbm affinity estimate (log intensity, higher = more binding, comparable within an allelic series)	–	–	–
GGCTTAAC	12.7 upbm affinity estimate (log intensity, higher = more binding, comparable within an allelic series)	12.6 upbm affinity estimate (log intensity, higher = more binding, comparable within an allelic series)	12.7 upbm affinity estimate (log intensity, higher = more binding, comparable within an allelic series)	12.1 upbm affinity estimate (log intensity, higher = more binding, comparable within an allelic series)	–	–	–
TAATCCCA	13.4 upbm affinity estimate (log intensity, higher = more binding, comparable within an allelic series)	13.4 upbm affinity estimate (log intensity, higher = more binding, comparable within an allelic series)	13.4 upbm affinity estimate (log intensity, higher = more binding, comparable within an allelic series)	13.3 upbm affinity estimate (log intensity, higher = more binding, comparable within an allelic series)	–	–	–
CGTTAATC	12.8 upbm affinity estimate (log intensity, higher = more binding, comparable within an allelic series)	12.6 upbm affinity estimate (log intensity, higher = more binding, comparable within an allelic series)	12.4 upbm affinity estimate (log intensity, higher = more binding, comparable within an allelic series)	12.3 upbm affinity estimate (log intensity, higher = more binding, comparable within an allelic series)	–	–	–
ATGGATTA	13.2 upbm affinity estimate (log intensity, higher = more binding, comparable within an allelic series)	13.2 upbm affinity estimate (log intensity, higher = more binding, comparable within an allelic series)	13.2 upbm affinity estimate (log intensity, higher = more binding, comparable within an allelic series)	13 upbm affinity estimate (log intensity, higher = more binding, comparable within an allelic series)	–	–	–
GCTAATCC	13.4 upbm affinity estimate (log intensity, higher = more binding, comparable within an allelic series)	13.5 upbm affinity estimate (log intensity, higher = more binding, comparable within an allelic series)	13.3 upbm affinity estimate (log intensity, higher = more binding, comparable within an allelic series)	13.4 upbm affinity estimate (log intensity, higher = more binding, comparable within an allelic series)	–	–	–
CTAATCCA	13.3 upbm affinity estimate (log intensity, higher = more binding, comparable within an allelic series)	13.3 upbm affinity estimate (log intensity, higher = more binding, comparable within an allelic series)	13.2 upbm affinity estimate (log intensity, higher = more binding, comparable within an allelic series)	13 upbm affinity estimate (log intensity, higher = more binding, comparable within an allelic series)	–	–	–
GCGCACGC	8.22 upbm affinity estimate (log intensity, higher = more binding, comparable within an allelic series)	8.37 upbm affinity estimate (log intensity, higher = more binding, comparable within an allelic series)	7.91 upbm affinity estimate (log intensity, higher = more binding, comparable within an allelic series)	8.29 upbm affinity estimate (log intensity, higher = more binding, comparable within an allelic series)	–	–	–
CCGGATTA	13.5 upbm affinity estimate (log intensity, higher = more binding, comparable within an allelic series)	13.6 upbm affinity estimate (log intensity, higher = more binding, comparable within an allelic series)	13.1 upbm affinity estimate (log intensity, higher = more binding, comparable within an allelic series)	13.5 upbm affinity estimate (log intensity, higher = more binding, comparable within an allelic series)	–	–	–
